Compound activity deposited in PubChem BioAssay by National Center for Advancing Translational Sciences (NCATS).
RE007 growth inh: less growth of the S. pombe RE007 Vpr strain; S. pombe RE007 Vpr strain, BacTiter-Glo ATP luminescence, 24 h; Potency, µM (doses to about 92.2 µM), inactives show top-dose activity change, negative = less growth, most hits filed as inhibitors; actives 0.21% (n = 360,000); AID 651644; active means well fitted falling curve with a large enough effect; inconclusive means small, poorly fitted or top-dose-only effect; inactive means no such curve, though single readings can be large or run the other way; further: nearly all actives have a fitted effect of over 50% in size
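Fission yeast RE007 carrying one integrated HIV-1 vpr copy, seeded at OD 0.01 in PMG+AL medium with 23 nL pinned compound. Grown 24 h at 30 degrees; viability read by BacTiter-Glo luminescence after 5 min.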
TbPYK inhibitor: T. brucei pyruvate kinase inhibition. actives 0.12% (n = 410,000). TbPYK enzyme, Kinase-Glo Plus ATP luminescence, 45 min. Q57TT1. Potency, µM (doses to about 76.8 µM), for inactives: at the highest dose activity, negative = inhibition, most hits filed as inhibitors; further: nearly all actives have a fitted effect of over 50% in size
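Luminescent Kinase-Glo Plus end-point after 45 min room-temperature reaction of T. brucei pyruvate kinase started with 130 uM ADP (final). Buffer TEA 50 mM pH 7.2 with KCl, MgCl2, BSA, Tween-20; titration-based qHTS with fitted concentration-effect curves.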
LmPK inh: blocks Leishmania mexicana pyruvate kinase activity; purified LmPK, Kinase-Glo ATP luminescence, 1 h; Potency, µM (top dose mostly 57.5 µM), for inactives: at the top dose activity change, negative = inhibition, actives largely listed as inhibitors; actives 0.37% (n = 290,000); AID 1721
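Screened at intermediate enzyme activity to detect both inhibitors and activators: LmPK at 0.1 nM, with a 0.5 nM enzyme column as activation reference. PEP 0.5 mM, ADP 0.1 mM; ATP detected by luminescence after 1 h.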
Giardia FBPA inh: inhibitors of Giardia lamblia fructose-1,6-bisphosphate aldolase; actives 0.71% (n = 290,000); Potency, µM (titrated, usually from 59.6 µM), for inactives: top-dose activity, negative = inhibition, hits mostly inhibitors; A8B2U2; AID 2451; purified Giardia FBPA; further: nearly all actives have a fitted effect of over 55% in size
Target sequence (A8B2U2 whole entry, looked up): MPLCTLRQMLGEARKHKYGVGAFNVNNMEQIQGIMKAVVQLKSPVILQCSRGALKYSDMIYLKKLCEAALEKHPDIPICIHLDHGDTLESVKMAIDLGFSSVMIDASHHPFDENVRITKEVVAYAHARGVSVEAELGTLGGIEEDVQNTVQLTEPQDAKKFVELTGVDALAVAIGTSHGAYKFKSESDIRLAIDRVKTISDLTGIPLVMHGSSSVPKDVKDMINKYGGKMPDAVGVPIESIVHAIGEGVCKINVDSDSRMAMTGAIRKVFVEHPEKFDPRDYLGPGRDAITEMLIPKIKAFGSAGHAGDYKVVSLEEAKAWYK
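40 nM FBPA preincubated 10 min at RT with compound (up to 57.5 uM final), then substrate plus GAPDH/TPI/NAD/arsenate coupling and diaphorase/resazurin added. Fluorescence read after 20 min at RT, 525/598 nm.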
The depositor's hits bear a star; ? = inconclusive; . = not tested or not shown; [ ] = remark or other dose. Only some compounds are listed: those with a hit (about 0.95% of all), similar ones and a draw of the others. Unless noted, the call rests on the fitted dose curve; in most records, active means well fitted curve in the direction sought with a large enough effect; inconclusive means small, poorly fitted or top-dose-only effect, or another doubt; inactive means no such curve, though single readings can be large; an effect the other way counts as inactive or inconclusive. On the % scale 0 is the no-effect control and ±100 the full control effect; potency means the concentration at half of the fitted maximal effect.

SMILES	RE007 growth inh	TbPYK inhibitor	LmPK inh	Giardia FBPA inh
Clc1ccc2[nH]c3c(c2c1)CCc1cn[nH]c1-3	35.5µM*	-5.0%	2.3%	0.3%
CCSC(=O)CCCCCCCCCCCO	3.16µM*	-1.3%	3.8%	5.6%
CN1CCN(C2=C(Cl)C(=O)C(c3cnc(N4CCCCC4)s3)=C(Cl)C2=O)CC1	?	1µM*	?	4.9%
C/C=C1\NC(=O)[C@H]2CSSCC/C=C\[C@H](CC(=O)N[C@H](C(C)C)C(=O)N2)OC(=O)C(C(C)C)NC1=O (stereo not given in full)	.	2.1%	.	.
O=c1c2c([N+](=O)[O-])cc([N+](=O)[O-])cc2sn1Cc1ccccc1	-38.3%	1.58µM*	-6.0%	-22.7%
Nc1c(C(=O)NC2CC2)sc2nc3c(c(-c4ccco4)c12)CC/C3=C/c1ccco1	-14.0%	-29.7%	-1.3%	5.61µM*
CC1=C(C)C(=O)C(CCCCC#CCCCC#CCO)=C(C)C1=O	-6.8%	-4.3%	4.3%	17.7µM*
COc1ccc(CCNC(=O)c2nc(SCc3ccc(C)cc3)ncc2Cl)cc1OC	.	-10.3%	.	.
COc1ccccc1N1C(=O)C=C(Sc2nc(C)cc(C)n2)C1=O	8.8%	5.01µM*	?	-22.0%
COc1cc(/C=N/N=C2/NC(=O)C(CC(=O)O)S2)ccc1OCc1ccc(Cl)cc1 (stereo not given)	-1.7%	17.8µM*	?	6.9%
COc1ccc2c(c1OC)C(=O)N(c1ccc(C)cc1)C2	-18.8%	1.9%	-7.6%	2.2%
COc1ccc(S(=O)(=O)NC2CCSc3ccccc32)cc1OC (stereo not given)	0.5%	0.8%	0.7%	7.6%
CN(C)c1ccc(Nc2nc(N)c3ccccc3n2)cc1	25.1µM*	?	?	?
COc1ccccc1N1C(=O)C2CC(C)=C(C)CC2C1=O (stereo not given)	-9.1%	1.1%	-2.3%	1.8%
COc1ccc(C(=O)/C=C/Nc2ccccn2)c(OC)c1	?	-2.5%	-8.8%	-1.3%
CCS(=O)(=O)c1ccc(OC)c(N=Nc2ccc(O)c3ncccc23)c1	17.7%	-11.9%	-5.6%	14.9%
CO/N=C1\C[C@]2(C[C@@H]3C[C@H](C/C=C(/C)C[C@@H](C)/C=C\C=C4\CO[C@@H]5[C@@H](O)C(C)=C[C@@H](C(=O)O3)[C@]45O)O2)O[C@@H](/C(C)=C/C(C)C)[C@H]1C	.	-12.6%	.	.
CCc1c(C)[nH]c2ccc(OC)cc2c1=S	-11.5%	2µM*	?	?
O=C(Oc1ccccc1)c1cccc2cccnc12	35.5µM*	-0.4%	-1.0%	9.0%
COc1ccc(-c2noc(-c3ccc4c(c3)OCO4)n2)cc1	-10.6%	-1.6%	-3.9%	5.3%
CC(C)C(=O)N[C@H]1CCCN1C(=O)/C=C\c1ccccc1	.	.	.	-0.2%[12.9 µM]
Cn1c(=O)cnc2cnc(OCc3ccccc3)nc21	.	.	.	-3.6%
CC1=C(c2ccc(Cl)cc2)S(=O)(=O)NC1=NCc1ccc(C)cc1	.	-1.2%[15.4 µM]	.	.
CCOc1cccc(CNc2ccc(O)cc2)c1OCc1ccc(Cl)cc1Cl	?	?	5.3%	12.6µM*
Cc1cc(C(=O)Nc2ccccc2)oc1C	-18.9%	-1.3%	15.8µM*	.
SMILES	RE007 growth inh	TbPYK inhibitor	LmPK inh	Giardia FBPA inh
CC(=O)OCC12CC(OC(=O)CC(C)C)C(C)=CC1OC1C(O)C(OC(C)=O)C2(C)C12CO2 (stereo not given)	5.62µM*	0.1%	.	.
CCC(C(=O)OCc1cc(=O)n2nc(C)sc2n1)c1ccccc1 (stereo not given)	.	3.8%	.	.
c1ccc(-c2ccc(-c3ccccn3)nn2)nc1	.	.	14.1µM*	?
Cc1ccc(/C=C2/CNC/C(=C\c3ccc(C)cc3)C2=O)cc1	.	.	.	-6.9%
O=c1oc2ccccc2cc1-c1nc2c(s1)CCCC2	-3.9%	-20.5%	12.6µM*	4.2%
O=C(O)CCn1cc(C=C2C(=O)NC(=S)NC2=O)c(-c2cccc(Cl)c2)n1	10.5%	11.2µM*	7.1%	-8.5%
C/C(CCc1ccco1)=N\NC(=O)CNc1cccc2ccccc12	5.1%	4.4%	12.5%[11.5 µM]	19.9µM*
O=C1NC(=O)C(=Cc2ccc(-c3ccccc3[N+](=O)[O-])o2)C(=O)N1	4.9%	15.8µM*	-17.8%	-23.3%
N=C1SCC(=O)N1c1ncc(Cc2cccc(Cl)c2)s1	17.8µM*	-3.4%	-5.3%	-21.3%
CCc1ccccc1Nc1sc(C(=O)c2ccccc2)c(N)c1S(=O)(=O)c1ccccc1	.	3.2%	.	.
Cc1cc(C)cc(NC(=O)CSc2n[nH]c(-c3cccnc3)n2)c1	-8.2%	0.3%	-0.3%	-18.7%
Cc1cc(C)c2c(=O)n(CC(=O)NCCCN3CCOCC3)sc2n1	?	6.31µM*	-16.4%	-19.0%
COCCNC(=O)/C(C#N)=C/c1cccc(/C=C(\C#N)C(=O)NCCOC)c1	-0.6%	-1.5%	-0.9%	-3.6%
COc1cc(Br)c(C[N+]2(CCOCCC3CCC4CC3C4(C)C)CCOCC2)cc1OC (stereo not given)	.	0.0%	.	.
CCn1nc(C)cc1-c1nnc(Sc2ncc([N+](=O)[O-])s2)n1C	35.5µM*	-21.7%	0.7%	-25.1%
Cc1ccc(NC(=O)Cn2sc3nc(C)cc(C)c3c2=O)c(Cl)c1	21.7%	2.51µM*	-18.0%	-17.0%
Cc1ccc(NCCC(=O)c2cccc([N+](=O)[O-])c2)cc1	5.62µM*	-14.8%	-6.4%	-0.5%
CO[C@H]1[C@@H](O)[C@H](N)[C@@H](O[C@H]2O[C@@H]([C@H](C)N)CC[C@H]2N)[C@H](O)[C@@H]1N(C)C(=O)CN	.	7.8%	.	.
COc1ccc(-n2c(=O)c3sc4ccccc4c3n(CC(=O)NC3CCCCC3)c2=O)cc1	.	0.1%	.	.
COc1ccc(-c2ccc(C)cc2)cc1C1C2C=CCC(C)C2C(=O)N1Cc1ccccc1 (stereo not given)	.	.	.	5.0%
O=C1C(=O)c2ccccc2C(O)=C1CCCCl	?	-13.8%	-2.1%	3.54µM*
Cc1nc(-n2nc(C)c(Cc3ccccc3Cl)c2C)sc1C(=O)Nc1ccccc1F	.	-0.5%	.	.
CCCCc1nc(Cl)c(CO)n1Cc1ccc(-c2ccccc2-c2nnn[nH]2)cc1	0.2%	-4.9%	.	.
CC#CC[C@@H](C)[C@@H](O)/C=C/[C@H]1[C@H]2c3cccc(CCCC(=O)O)c3O[C@H]2C[C@@H]1O	.	-3.2%	.	.
C=CCN1C(=O)N/C(=C/c2ccc(C)o2)C1=O	?	?	3.4%	15.8µM*
SMILES	RE007 growth inh	TbPYK inhibitor	LmPK inh	Giardia FBPA inh
O=C(Oc1cccc2cccnc12)c1ccco1	28.2µM*	-8.6%	2.7%	-3.6%
OC[C@H]1O[C@@H](O[C@@H]2OC=C[C@H]3[C@H](O)[C@@H]4O[C@]4(CO)[C@@H]23)[C@H](O)[C@@H](O)[C@@H]1O	.	.	.	4.2%
C[C@H](c1ccccc1)N1C(=O)[C@H]2[C@@H]3[C@H](O)[C@H](O)CC(=O)[C@H]3CC[C@H]2C1=O	.	.	.	1.2%[12.9 µM]
N#CC1=C(Nc2ccccc2Cl)SC(c2ccccc2O)NC1=O (stereo not given)	.	-10.3%	-9.5%	?
Cc1cc(C)cc(N=Cc2ccc([N+](=O)[O-])s2)c1	39.8µM*	-13.5%	2.5%	-21.4%
O=c1c2c([N+](=O)[O-])cc([N+](=O)[O-])cc2sn1-c1ccc(Br)cc1	-87.4%	3.98µM*	0.6%	?
CCOC(=O)/C=C/C(=O)Nc1cccc([N+](=O)[O-])c1	8.91µM*	?	-4.3%	-5.7%
CC(C)C(Cl)=NOC(=O)Nc1ccc(S(N)(=O)=O)cc1	15.8µM*	-16.8%	.	.
